# This is a sample that favours compounds with a hit; in the whole collection about 10% have one here.
# hNpr1 antagonist: blocks ANP-stimulated signaling of human Npr1 receptor; P16066; 76,000 tested, 1.6% active; Potency, µM (doses to about 46.3 µM), inactives show at the highest dose activity change, negative = inhibition, actives largely listed as inhibitors; HEK293 hNpr1 GloSensor cGMP, ANP-stimulated luminescence; calls by dose curve; also: nearly all actives have a fitted effect of over 60% in size
# Target sequence (P16066 whole entry, looked up): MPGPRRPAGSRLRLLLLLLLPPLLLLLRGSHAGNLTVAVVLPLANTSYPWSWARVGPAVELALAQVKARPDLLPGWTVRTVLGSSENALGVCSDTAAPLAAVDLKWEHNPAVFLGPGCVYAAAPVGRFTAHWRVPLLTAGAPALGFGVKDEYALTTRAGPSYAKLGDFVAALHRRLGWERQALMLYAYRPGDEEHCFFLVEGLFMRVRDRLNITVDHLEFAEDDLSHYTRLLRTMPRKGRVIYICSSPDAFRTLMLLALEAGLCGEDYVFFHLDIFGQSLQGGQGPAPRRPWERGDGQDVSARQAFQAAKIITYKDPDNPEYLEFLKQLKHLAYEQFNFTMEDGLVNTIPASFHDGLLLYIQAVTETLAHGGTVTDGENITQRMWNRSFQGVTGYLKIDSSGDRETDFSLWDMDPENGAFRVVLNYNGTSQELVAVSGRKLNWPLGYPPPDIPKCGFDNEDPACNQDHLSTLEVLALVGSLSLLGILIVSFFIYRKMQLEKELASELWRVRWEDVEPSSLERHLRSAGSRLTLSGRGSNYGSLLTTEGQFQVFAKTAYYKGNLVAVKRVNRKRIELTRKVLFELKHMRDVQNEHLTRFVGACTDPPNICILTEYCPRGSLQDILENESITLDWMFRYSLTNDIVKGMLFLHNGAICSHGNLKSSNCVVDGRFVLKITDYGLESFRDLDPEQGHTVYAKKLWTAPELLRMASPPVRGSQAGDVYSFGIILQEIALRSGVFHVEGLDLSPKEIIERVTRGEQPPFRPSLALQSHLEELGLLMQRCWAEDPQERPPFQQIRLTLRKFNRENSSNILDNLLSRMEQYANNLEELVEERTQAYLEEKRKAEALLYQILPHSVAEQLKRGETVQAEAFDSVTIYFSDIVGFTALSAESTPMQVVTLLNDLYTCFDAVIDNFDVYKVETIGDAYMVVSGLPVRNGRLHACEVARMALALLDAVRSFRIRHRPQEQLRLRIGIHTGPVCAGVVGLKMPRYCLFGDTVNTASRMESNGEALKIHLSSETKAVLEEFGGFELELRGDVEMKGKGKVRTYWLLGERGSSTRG
#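 HEK293 cells stably expressing human Npr1 and cGMP GloSensor pGS-40F, loaded 2 h with 2% GloSensor reagent, given compound 30 min at room temperature. Luminescence read before and 20 min after 0.1 nM hNppA.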
# FLuc inh: inhibitors of firefly (Photinus pyralis) luciferase. P08659. purified P. pyralis luciferase, luminescence, biochemical. Potency, µM (series often up to 115 µM), most hits filed as inhibitors. 76,000 tested, 2.5% active. AID 1347043; also: nearly all actives have a fitted effect of over 65% in size
#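 Cell-free enzyme assay, 10nM P. pyralis luciferase, luciferin and ATP each at 10uM. Inhibition profiled over a 6-point titration, read as luminescence.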
# HEK293 tox: kills HEK 293 cells; HEK 293 viability, ATP luminescence (CellTiter-Glo), 48-72 h; Potency, µM (series often up to 115 µM), for the others: top-dose activity change, negative = cytotoxicity, usual class: inhibitors; 94,000 tested, 6.6% active; also: nearly all actives have a fitted effect of over 60% in size
#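 Pintool-delivered compounds were incubated with HEK 293 cells (250 cells/well) at 37 degree Celsius for 48 or 72 hr. ATP-dependent luminescence (CellTiter-Glo) then reported remaining viable cells.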
# 3T3 cytotox: cytotoxic compounds in NIH 3T3 cells | NIH 3T3 viability, CellTiter-Glo ATP luminescence, 48-72 h | 94,000 tested, 4.3% active | Potency, µM (highest dose often 96.7 µM), without a hit: at the top dose activity change, negative = cytotoxicity, hits mostly inhibitors | AID 1345082; also: nearly all actives have a fitted effect of over 55% in size
#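 Cytotoxicity is measured as loss of cellular ATP: NIH 3T3 cells (400/well) are exposed to compound for 48 or 72 hr at 37 °C, then CellTiter-Glo luminescence is imaged after 10 min at room temperature.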
# GPT2 inh: inhibitors of human GPT2 alanine aminotransferase; Q8TD30; Recombinant GPT2, coupled pyruvate oxidase/HRP Amplex Red fluorescence; Potency, µM (top dose mostly 57.7 µM), for inactives: at the top dose activity change, negative = inhibition, actives largely listed as inhibitors; 100,000 tested, 0.25% active; AID 1671188; also: nearly all actives have a fitted effect of over 60% in size
#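 GPT2 10ng/uL, a-KG 250uM, L-Ala 2mM, HEPES pH7.5 + 0.0001% Tween; 30 min RT. Then Amplex mix (PO/HRP/ThPP), 30 min RT dark, fluorescence. AOA 50uM used as positive control.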
# Numbers without * were called inactive; i = inactive; ? = inconclusive; . = not tested or not shown; [ ] = another dose, or the depositor's remark. Unless noted, calls follow the shape of the dose curve; as a rule, active = well fitted curve in the direction sought with a large enough effect; inconclusive = small, poorly fitted or top-dose-only effect, or another doubt; inactive = no such curve, though single readings can be large; an effect the other way counts as inactive or inconclusive. % is scaled to controls: 0 for no effect and ±100 for the full control effect; potency is read from the fitted curve at half-maximal effect.
SMILES,hNpr1 antagonist,FLuc inh,HEK293 tox,3T3 cytotox,GPT2 inh
CCOCC(=O)N1CCC2(CC1)c1nccn1-c1ccccc1CN2CC(C)C,-4%,i,?,i,3%
CC(C)CN1Cc2ccccc2-n2ccnc2C12CCN(C(=O)c1ccoc1)CC2,-21%,i,?,?,i
COc1ccccc1-c1cc([C@H]2CN3CC[C@H]2C[C@@H]3CNS(=O)(=O)c2ccccc2)n(C)n1,1%,i,?,32µM*,0%
Cc1ccc(-c2ccccc2CN2CCN(C(=O)Cc3ccccn3)CC2)cc1Cl,.,.,?,25µM*,-14%
Cn1nc(-c2ccccc2)cc1[C@H]1CN2CC[C@H]1C[C@@H]2CNS(=O)(=O)c1cccs1,-16%[70.6 µM],i,?,?,i
Cc1nc(-c2ccccc2Br)cc([C@H]2CN3CC[C@H]2C[C@@H]3CNS(=O)(=O)c2cccs2)n1,4%,i,79µM*,79µM*,5%
Cc1nc(-c2cccs2)cc([C@H]2CN3CC[C@H]2C[C@@H]3COC(=O)NC2CCCCC2)n1,2%,i,45µM*,45µM*,i
COc1cc2c(cc1OCc1ccccc1)N([S+](=O)([O-])c1ccc3c(c1)CCO3)CC21CCN(C)CC1,-9%,i,?,?,1%
O=C1NCCCCCCN(Cc2cccnc2)[C@H]2CCC[C@@H]12,1%,i,-12%,?,i
CC(C)CN1Cc2ccccc2-n2ccnc2C12CCN(C(=O)c1ccco1)CC2,-15%,i,45µM*,?,-9%
Cn1nc2n(c1=O)CCC(NC(=O)c1nn(C)c3ccccc13)CC2 (stereo not given),2%,i,i,-9%,-18%
O=C(O)C1=NOC2CN(Cc3ccccn3)CC12 (stereo not given),.,.,i,i,-9%[88.5 µM]
CN(CCc1ccccn1)C[C@H]1CN2CC[C@H]1C[C@@H]2CNS(=O)(=O)c1ccc(Cl)cc1,3%,i,?,?,i
O=C1CCC2(CCNCC2)CCN1CC1CC1,3%,i,-24%,i,2%
O=C1Nc2ccccc2C12CCN(Cc1ccc(F)cc1)CC2,.,.,?,-7%,i
O=C(Cc1ccc(F)cc1)N1CCC2(CC1)NCc1ccccc1-n1ccnc12,-3%,i,-3%,-5%,-8%
Cc1ccccc1C(=O)N1CCC2(CC1)c1nccn1-c1ccccc1CN2CC(C)C,-26%,i,45µM*,?,i
Cc1nc(-c2ccccc2Br)cc([C@H]2CN3CC[C@H]2C[C@@H]3CNC(=O)c2cccs2)n1,-7%,i,79µM*,?,i
Cc1nc(-c2ccc(N(C)C)cc2)cc([C@H]2CN3CC[C@H]2C[C@@H]3CNC(=O)c2ccco2)n1,-3%,?,?,?,0%
CC(C)CN1Cc2ccccc2-n2ccnc2C12CCN(C(=O)c1ccn[nH]1)CC2,-15%,i,40µM*,-26%,-9%
CC[C@H]1CN2CC[C@H]1C[C@@H]2CNS(=O)(=O)c1cccs1,0%[70.6 µM],i,-1%[172 µM],1%[174 µM],2%[88.5 µM]
CN1Cc2ccccc2-n2ccnc2C12CCN(C(=O)c1ccccn1)CC2,2%,i,0%,-5%,-2%
CC1=CC(=O)[C@@H](O)[C@@]2(C)C1C[C@H]1OC(=O)[C@H](O)[C@@]3(O)[C@@H](C)[C@@H](O)[C@H](O)C2[C@@]13C (stereo not given in full),.,.,.,.,1%[27.3 µM]
COc1ccc(-c2cc([C@H]3CN4CC[C@H]3C[C@@H]4CNC(=O)Nc3cccc4ccccc34)n(C)n2)cc1OC,3%,i,45µM*,?,i
COc1cc2c(cc1CCc1ccccc1)N(C(=O)Cc1ccc3c(c1)OCO3)CC21CCN(C(C)=O)CC1,-17%,i,-24%,?,-4%
SMILES,hNpr1 antagonist,FLuc inh,HEK293 tox,3T3 cytotox,GPT2 inh
CCC(=O)N1[C@H]2CC[C@@H]1c1cnc(-c3ccc(F)cc3)nc1C2,?,i,-22%,-24%,i
C#C[C@H]1CN2CC[C@H]1C[C@@H]2CNC(=O)CC(C)(C)C,-1%[70.6 µM],i,-7%[230 µM],-23%[230 µM],-7%[88.5 µM]
Cn1cc(C(=O)N2[C@H]3CC[C@@H]2c2cnc(-c4ccc(F)cc4)nc2C3)cn1,0%,i,?,-23%,i
CCC(CC)c1cc([C@H]2CN3CC[C@H]2C[C@@H]3CNS(C)(=O)=O)nc(-c2ccncc2)n1,2%,i,-10%,-15%,-5%
CCC(=O)C(CC(C)N(C)C)(c1ccccc1)c1ccccc1 (stereo not given),.,.,.,.,2%[88.5 µM]
CN(N=O)c1ccc(O)c(O)c1,.,.,.,.,3.2µM*
Cc1ccccc1-c1ccc2n(c1=O)C[C@H]1C[C@@H]2CN(S(=O)(=O)c2cccs2)C1,-1%[70.6 µM],i,-1%[172 µM],-2%[174 µM],i
CC(C)NC(=O)OC[C@H]1C[C@@H]2CCN1C[C@@H]2c1cc(-c2ccc(F)cc2)nn1C,-2%[70.6 µM],i,112µM*,?,4%[88.5 µM]
CN(Cc1ccccc1)Cc1cn(C[C@H]2C[C@@H]3CCN2C[C@@H]3C(=O)N2CCOCC2)nn1,6%,i,-5%,-12%,-7%
CC(C)NC(=O)OC[C@H]1C[C@@H]2CCN1C[C@@H]2c1cc(-c2ccc3ccccc3c2)nn1C,-25%[70.6 µM],40µM*,28µM*,28µM*,?
CN1Cc2ccccc2-n2ccnc2C12CCN(C(=O)C1CCCCC1)CC2,9%,i,7%,-4%,i
CC(C)NC(=O)OC[C@H]1C[C@@H]2CCN1C[C@@H]2c1cc(C2CCCC2)nc(-c2ccncc2)n1,-23%,i,22µM*,28µM*,i
O=C(NCc1cccnc1)[C@H]1CN2CC[C@H]1C[C@@H]2Cn1cc(-c2ccccc2)nn1,0%[70.6 µM],i,i,-3%[174 µM],5%[88.5 µM]
COc1ccc(-c2cc([C@H]3CN4CC[C@H]3C[C@@H]4CNC(=O)NC3CCCCC3)n(C)n2)cc1,-1%,i,?,89µM*,i
CC(=O)c1ccc(NC(=O)OC[C@H]2C[C@@H]3CCN2C[C@@H]3c2cc(C3CCCC3)nc(-c3ccncc3)n2)cc1,-17%,i,32µM*,22µM*,?
COc1cc2c(cc1OCc1ccccc1)NC(=O)C21CCN(Cc2ccccc2)CC1,-25%[70.6 µM],i,32µM*,32µM*,1%[88.5 µM]
COc1ccc(OC)c(S(=O)(=O)N2[C@H]3CC[C@@H]2c2cnc(C)nc2C3)c1,4%,i,-6%,-13%,1%
COc1cc(NC(=O)OC[C@H]2C[C@@H]3CCN2C[C@@H]3c2cc(-c3ccc(N(C)C)cc3)nc(C)n2)cc(OC)c1,?,?,5.6µM*,7.9µM*,4%
COc1cc2c(cc1CCc1ccccc1)N([S+](=O)([O-])c1ccc3c(c1)CCO3)CC21CCN(C(C)=O)CC1,-3%,i,?,25µM*,-11%

# Screens deposited in PubChem by National Center for Advancing Translational Sciences (NCATS).
